Experimental findings from PubChem BioAssay (NCI) are described below.

The panel holds about 83,000 compounds, 20% with a hit somewhere; the sample as a whole holds those more often.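 Cell lines were cultured in 96-well plates, exposed to a single compound concentration, and assessed for percent growth 48 hours later.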 Values without a mark were called inactive. Activity calls are given as the source filed them. How the source made its calls: active means growth percent below 10; inactive means the rest.

What all share (experiment): NCI-60 one-dose screen, 48 h (100 = growth as untreated, 0 = no growth, -100 = all killed)
Conditions in all cases: 10 µM unless noted

The test system of assay [1] is SK-MEL-2 melanoma.
Assay [2] has as its system EKVX NSCLC.
Assay [3] has as its system TK-10 renal.
Assay [4] has as its system ACHN renal.
Assay [5] relates to CAKI-1 renal.
Assay [6] has as its system A498 renal.
Assay [7] deals with CCRF-CEM leukemia.
For assay [8], the system named is MOLT-4 leukemia.
The test system of assay [9] is UO-31 renal.
Assay [10] relates to SN12C renal.

In the case of `CCCCn1c(O)c(N=Nc2nc(-c3cc4ccccc4oc3=O)cs2)c2cc(Br)ccc21`, the growth was 116% in assay [1]; 97.1% in [2]; 115% in assay [3]; 106% in assay [4]; 102% in [5]; 103% in [6]. Further, the figures for the growth in assay [7] and in assay [8] were 104% and 107%, respectively.

Take `CC(C)c1sc(NC(=O)c2cc(NC(=O)c3cc(NC(=O)c4nccn4C)cn3C)cn2C)nc1C(=O)NCCCN(C)C`: the growth was 80.8% in assay [1]; 105% in [2]; 98.1% in assay [9]; 97.9% in assay [3]; 108% in [4]; 116% in assay [6]. In addition, the growth was 19.3% in assay [7] and 65.8% in assay [8].

Consider `Cc1cccc(NC(=O)[C@]23CCC(C)(C)CC2C2=CCC4[C@@]5(C)C[C@@H](O)[C@H](O)[C@@](C)(CO)C5CC[C@@]4(C)[C@]2(C)CC3)c1` (stereo not given in full), for which the growth in assay [1] is 32.2%; in assay [2], 11.5%; in [3], 52.9%; in [4], 1.52% (active); in [5], 22.8%; in [6], -11.3% (active). Further, the results for the growth in assay [7] and in [8] were 15.8% and 5.2% (active), respectively.

On to `CCC(C)(C)c1ccc(OCCCCCCN2CCN(c3ccncc3)CC2)cc1`, for which the growth was 71.6% in assay [1]; 6.51% (active) in [2]; 28.2% in assay [9]; 65.2% in assay [3]; 48.3% in [4]; 17.5% in assay [5]. Also, the values for the growth in assay [6], in [7] and in assay [8] were 66.1%, -23.4% (active) and -23.5% (active), respectively.

With `CN(C)CCn1c2ccccc2c2nc3cc4ccccc4cc3nc21`, the growth was 60.1% in [1]; 36.8% in assay [2]; 12.3% in [9]; 53% in assay [3]; 7.52% (active) in assay [4]; 4.76% (active) in assay [5]. Besides, the growth in [6] is 80.8%; in [7] it was 18.3%; in assay [8], 7.22% (active).

On to `C=C1CC[C@@H]2[C@]3(C)COC(c4cn[nH]c4-c4cccc(Cl)c4)O[C@@H]3CC[C@@]2(C)[C@@H]1C/C=C1/C(=O)OCC1O` (stereo not given in full), for which the growth in assay [1] is -23.7% (active); in assay [2], 8.03% (active); in assay [3] it was 3.28% (active); in [4] it was -87.4% (active); in assay [5], 32.6%; in assay [6], 151%. Also, the growth in assay [7] was -14.9% (active); in assay [8] it was 12.7%.

As to `Clc1cccc(-c2ccc(OCCCN3CCN(c4ccncc4)CC3)cc2)c1`, the growth in assay [1] is 74%; in assay [2], 11.6%; in [9] it was 30.4%; in [3], 41.9%; in assay [4], 49.4%; in assay [5], 5.23% (active). The values for the growth in assay [6] and in [8] were 65.5% and -47.4% (active), respectively.

With `O=c1[nH]c2ccccc2cc1CSc1cccc(Nc2nccc(-c3ccc4ccccc4c3)n2)c1`, the growth in assay [1] is 98.3%; in assay [2], 95.4%; in [9], 73.4%; in assay [3] it was 79.9%; in assay [4], 95.5%; in assay [5], 81.2%. The values for the growth in assay [6], in [7] and in assay [8] were 106%, 46.8% and 65.9%, respectively.

As to `COc1ccc(N2N=C(c3ccc4c(c3)OCO4)CC2c2cccc(NC(=O)CCCNS(=O)(=O)c3ccc(F)cc3)c2)cc1` (stereo not given), the growth is 73.5% in [1]; 52.1% in assay [2]; 56.2% in assay [9]; 66.8% in assay [3]; 59.2% in assay [4]; 67.6% in [6]. Also, the growth was 53.5% in assay [7] and 33.4% in [8].

Take `O=C1C(=Nc2ccc(F)c(Cl)c2)c2cccc3cccc1c23`: the growth in [2] was 75.5%; in assay [10] it was 57.3%; in assay [9], 38.2%; in [3] it was 111%; in assay [4], 32.2%; in assay [5], 55.4%. In addition, the growth in [6] was 118%; in assay [7], 6.25% (active).

As to `Cc1cc(=O)oc2cc(OCCOc3ccc(/C=C/C(=O)Nc4ccccc4N)cc3)ccc12`, the growth in [1] was 59.1%; in assay [2], 38.8%; in assay [9], 7.73% (active); in [3] it was 43.3%; in assay [4], 37.1%; in [5], 30.7%. For the same compound, the results for the growth in assay [6], in [7] and in [8] were 14.4%, 6.51% (active) and 4.54% (active), respectively.

As to `C[C@H](Nc1nc(NCCc2ccccc2)nc2ccccc12)c1ccccc1`, the growth in assay [1] was -92% (active); in assay [2] it was -86.2% (active); in assay [9] it was -95.9% (active); in assay [3], -93.6% (active); in assay [4] it was -97.2% (active); in [6], -69.5% (active). Further, the growth in assay [7] is -16.3% (active); in assay [8] it was -60.3% (active).

Regarding `CC(=O)OC[C@@]1(C)C2CC[C@]3(C)C(CC=C4C5CC(C)(C)CC[C@]5(C(=O)Nc5ccc(C)cc5)CC[C@]43C)[C@@]2(C)C[C@@H](OC(C)=O)[C@@H]1OC(C)=O` (stereo not given in full), the growth in [1] is 39.4%; in assay [2], 32.4%; in assay [9] it was 40.9%; in assay [3] it was 53.2%; in assay [4], 38.9%; in assay [5], 45.8%. Also, the growth in [6] is 67.1%; in assay [7], 32.8%; in assay [8], 34.4%.

As for `CN(C)c1ccnc(CNCCSC2(c3ccc(C(F)(F)F)cc3)c3ccccc3CCc3ccccc32)c1`, the growth in [1] was -37.6% (active); in assay [2], -25.3% (active); in [9] it was 1.7% (active); in [3], 0.0233% (active); in assay [4], -12.1% (active); in [5] it was -0.905% (active). The values for the growth in assay [6] and in assay [8] were -4.68% (active) and -20.9% (active), respectively.

With `C#CCOc1ccc(/C=N/Nc2nc(-c3ccc(F)cc3)cs2)cc1OC`, the growth was 60.8% in [1]; 62.5% in assay [2]; 48.4% in assay [9]; 156% in assay [3]; 64.5% in assay [4]; 80.7% in assay [6]. Moreover, the results for the growth in assay [7] and in assay [8] were 26.3% and 12.1%, respectively.
